Reference: PubChem BioAssay (NCATS)
Where “and” joins values, the source holds several entries; their conditions need not be identical. Equal values may be shown once. Results filed as inconclusive are left out. Calls of active or inactive are those of the source. Calls come from the whole dose curve; as a rule, active = well fitted activation curve with a large enough effect; inconclusive = small, poorly fitted or top-dose-only effect; inactive = no such curve, though single readings can be large or run the other way.

Target: Cellular tumor antigen p53 (Homo sapiens) (UniProt P04637)
Sequence (P04637 whole entry, looked up): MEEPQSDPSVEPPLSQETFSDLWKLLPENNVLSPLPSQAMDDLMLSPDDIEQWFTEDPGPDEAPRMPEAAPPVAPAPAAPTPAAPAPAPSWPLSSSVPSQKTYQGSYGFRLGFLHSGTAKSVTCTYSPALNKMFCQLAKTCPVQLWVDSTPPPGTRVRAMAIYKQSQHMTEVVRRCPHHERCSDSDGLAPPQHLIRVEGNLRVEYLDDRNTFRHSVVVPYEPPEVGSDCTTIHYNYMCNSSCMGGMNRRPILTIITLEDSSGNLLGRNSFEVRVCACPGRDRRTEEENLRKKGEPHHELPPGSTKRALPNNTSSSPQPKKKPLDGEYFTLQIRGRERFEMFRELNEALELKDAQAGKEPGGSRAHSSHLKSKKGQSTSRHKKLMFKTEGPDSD
Assay: Primary qHTS for small molecule compounds that upregulate eGFP-tagged delta133p53alpha (in N-terminal) cells. (AID 2060322);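 note: series mostly up to about 56 µM; 0% = DMSO vehicle and 100% = reference activator; nearly all actives have a fitted effect of over 75% in size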
Conditions: NCI-H358 eGFP-delta133p53alpha fluorescence, 24 h; activation: hits give high values
Method in brief: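 NCI-H358 cells pre-induced 24 h with 10 ng/ml doxycycline to express N-terminal eGFP-delta133p53alpha, then dosed 24 h at 37C without doxycycline; fixed, Hoechst-stained, GFP intensity by laser scanning cytometry, normalized to DMSO (0%) and 57.5 uM 5-azacytidine (100%).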

SMILES	activation
C/C(=C\c1ccc(C(=O)O)cc1)c1ccc2c(c1)C(C)(C)CCC2(C)C	-14.6% (inactive)
CC(=O)/C(C)=N/O	-2.27% (inactive)
OCC1NCC(O)C(O)C1O (stereo not given)	-36.6% (inactive)
CNc1ncnc2c1ncn2[C@H]1C[C@H](OP(=O)(O)O)[C@@H](COP(=O)(O)O)O1	3.4% (inactive)
CCOC(=O)C1=C[C@]2(CC)CCCN3CCc4c(n1c1ccccc41)[C@@H]32	20.9% (inactive) and -18.2% (inactive)
CC(C)C[C@H](NC(=O)[C@H](O)[C@H](N)Cc1ccccc1)C(=O)O	3.56% (inactive)
Cc1ccc(=O)n(-c2ccccc2)c1	1.01% (inactive)
CN(C)C(=O)Oc1ccc[n+](C)c1	-10.7% (inactive) and 11.9% (inactive)
COc1ccc(CCn2nnnc2C2(c3ccc(C)cc3)CC2)cc1	-20.3% (inactive)
CC(C)(C)NC[C@H](O)COc1nsnc1N1CCOCC1	-9.94% (inactive)
Cc1nc2sccn2c(=O)c1CCN1CCC(=C(c2ccc(F)cc2)c2ccc(F)cc2)CC1	-20.9% (inactive) and -40.8% (inactive)
CCCCNc1ccc(C(=O)OCCN(C)C)cc1	-9.6% (inactive) and 10.7% (inactive)
C[C@@H](O)[C@H]1C(=O)N2C(C(=O)O)=C(SCCN=CN)C[C@H]12	-25.9% (inactive) and 4.11% (inactive)
CC(N)C(=O)OC(C)(C)Cc1ccc(Cl)cc1 (stereo not given)	19.8% (inactive) and -28.1% (inactive)
O=c1onc2n1-c1cc(Br)ccc1OC2	-18.5% (inactive)
O=C(O)CCCCCCCC(=O)O	17.5% (inactive) and -5.1% (inactive)
CCCOC(=O)c1c(-c2ccccc2)nc(CC)c(C(=O)SCC)c1CCC	-30.9% (inactive)
O=C(O)C1=CCNCC1	-0.576% (inactive)
C[C@]12CC[C@@H]3c4ccc(O)cc4C[C@@H](CCCCCCCCCS(=O)CCCC(F)(F)C(F)(F)F)[C@H]3[C@@H]1CC[C@@H]2O (stereo not given in full)	5.86% (inactive) and -66.3% (inactive)
CSC(N)=NCCC[C@H](N)C(=O)O	3.33% (inactive)

SMILES	activation
O=C(O)c1cc2cc(F)ccc2[nH]1	-70.8% (inactive)
C=C(C)C1CC=C(C(=O)O)CC1 (stereo not given)	-6.28% (inactive)
CN(C)CCCN1c2ccccc2Sc2ccccc21	2.51% (inactive) and 16.3% (inactive)
Cn1ccnc1	-23.6% (inactive)
c1ccc2c(c1)CC(N1CCN(c3cccc4c3OCCO4)CC1)C2	1.22% (inactive)
N=C(N)SCCN	-11.7% (inactive)
N=C(N)c1ccccc1	-12.8% (inactive)
CSc1ccc(C(=O)c2[nH]c(=O)[nH]c2C)cc1	-17.5% (inactive) and -26.2% (inactive)
COc1ccccc1N1CCN(CCCCN2C(=O)c3ccccc3C2=O)CC1	-14.4% (inactive)
Nc1nc2ccc(Cl)cc2n2c(-c3ccccc3)nnc12	-21.3% (inactive)
CO[C@H]1O[C@@H]2O[C@]3(C)CC[C@@H]4[C@@H](C)CC[C@H]([C@H]1C)[C@]24OO3	-13% (inactive)
Nc1ccc(N2C(=O)c3ccccc3C2=O)c(Cl)c1	-1.82% (inactive)
CN(C)C(N)=NCCC[C@H](N)C(=O)O	-10.9% (inactive)
COCc1nc2c([nH]1)c(=O)n(C)c(=O)n2CC(C)C	12.4% (inactive)
CC1(C)CCC(NC(=O)[C@@H](N)CCC(=O)O)CC1	-8.15% (inactive)
C=CCc1ccccc1OCC(O)CNC(C)C (stereo not given)	2.82% (inactive) and -28% (inactive)
CC(CCc1ccc(O)cc1)NCCc1ccc(O)c(O)c1 (stereo not given)	23.7% (inactive) and -15.1% (inactive) and -3.75% (inactive)
CC(C)NC[C@H](O)COc1ccc(CC(N)=O)cc1	-18.8% (inactive)
CC(=O)SCC[N+](C)(C)C	-8.68% (inactive)
CC1(C)C(=O)N(CCN2CCC(C(=O)c3ccc(F)cc3)CC2)c2ccccc21	-67.7% (inactive) and -2.62% (inactive)
